# Measurements from the supplement of paper PMC10515830.
# Structures can show the parent of a compound that is named as a salt.
# Tests used:
# Conditions in all cases: 10 µM; exposure time 6 h
# [1] = system: Danio rerio larvae (5 dpf); test: difference in excitability vs DMSO (percentage points); higher = more excitable than DMSO
# Outline: (§1)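 In 96-well plates, 48 wild-type zebrafish larvae aged 5 dpf per compound received 100 µL egg water with library compound at 10 µM final for 6 h. Three hours into this, a 3-h programme of moving lines and 100 ms, 400Hz tones ran at 28.5 ℃ while plates were photographed every 6 s. Z-LaP Tracker scored the behaviours, and each is given as the compound mean minus the vehicle control mean in percentage points.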
# [2] = system: Danio rerio larvae (5 dpf); test: difference in startle response vs DMSO (percentage points); higher = stronger startle than DMSO
# Outline: as §1
# [3] = system: Danio rerio larvae (5 dpf); test: difference in activity during first hour vs DMSO (percentage points); higher = more activity than DMSO
# Outline: as §1
# [4] = system: Danio rerio larvae (5 dpf); test: difference in habituation to acoustic stimuli vs DMSO (percentage points); higher = more habituation than DMSO
# Outline: as §1
# [5] = system: Danio rerio larvae (5 dpf); test: difference in combined optomotor response to red, green and blue moving lines vs DMSO (percentage points); higher = stronger optomotor response than DMSO
# Outline: as §1
Compound,difference in excitability [1],difference in startle response [2],difference in activity during first hour [3],difference in habituation to acoustic stimuli [4],difference [5]
NC(=O)N1c2ccccc2C=Cc2ccccc21 [Carbamazepine],-5.41,5.12,-2.57,0.458,11.2
C[C@]12C=CC(=O)N[C@@H]1CC[C@@H]1[C@@H]2CC[C@]2(C)[C@@H](C(=O)Nc3cc(C(F)(F)F)ccc3C(F)(F)F)CC[C@@H]12 [Dutasteride],18.8,-0.713,22.4,-8.39,-3.79
Cc1cc(/C=C/C#N)cc(C)c1Nc1ccnc(Nc2ccc(C#N)cc2)n1 [Rilpivirine],9.16,-10.5,-18.2,-9.2,-12.5
NCC(=O)CCC(=O)O [5-Aminolevulinic Acid (hydrochloride)],11.2,1.8,1.6,-2.9,2.93
NCCNCCNCCN [Trientine (hydrochloride)],15.9,-0.163,13,-1.81,-9.36
CN(CCOc1ccc(CC2SC(=O)NC2=O)cc1)c1ccccn1 (stereo not given) [Rosiglitazone],6.79,-7.02,26.9,-12.6,-6.71
"COc1ccc2cc(C(C)C(=O)O)ccc2c1 (single isomer, unassigned; (+)) [(+)-Naproxen]",3.24,2.79,-2.88,2.25,-3.32
CN(C)c1ccc(O)c2c1C[C@H]1C[C@H]3[C@H](N(C)C)C(O)=C(C(N)=O)C(=O)[C@@]3(O)C(O)=C1C2=O [Minocycline (hydrochloride hydrate)],3.95,-2.06,13.3,8.03,-2.24
CC[C@H](Nc1ncnc2[nH]cnc12)c1nc2cccc(F)c2c(=O)n1-c1ccccc1,5.3,1.19,-0.052,-0.933,2.36
CC=CC(=O)N(CC)c1ccccc1C [Crotamiton],0.486,3.97,-3.58,4.95,-3.13
Cc1cc(NS(=O)(=O)c2ccc(N)cc2)no1 [Sulfamethoxazole],0.0564,4.25,9.59,3.04,8.31
CC(C)Cn1cnc2c(N)nc3ccccc3c21 [Imiquimod],-4.08,8.27,-15,-2.3,-3.49
NC(=O)N1c2ccccc2CC(=O)c2ccccc21 [Oxcarbazepine],-3.21,8.33,10.1,0.525,8.73
CC(C)OC(=O)CCC/C=C\C[C@@H]1[C@@H](/C=C/[C@@H](O)COc2cccc(C(F)(F)F)c2)[C@H](O)C[C@@H]1O [Fluprostenol isopropyl ester],7.89,-1.38,5.82,8.61,7.99
Cc1ccccc1C(=O)Nc1ccc(C(=O)N2CCCC(O)c3cc(Cl)ccc32)c(C)c1 (stereo not given) [Tolvaptan],11,1.76,15.8,-0.912,5.47
CC#CCC(C)[C@H](O)/C=C/[C@@H]1[C@H]2C/C(=C/CCCC(=O)O)C[C@H]2C[C@H]1O (stereo not given in full) [Iloprost],-3.4,-1.91,1.64,-1.61,1.64
C[C@H](Cn1cnc2c(N)ncnc21)OCP(=O)(O)O [Tenofovir],-6.21,0.269,0.971,-2.1,5.37
Cc1ccc(C(=O)c2cc(O)c(O)c([N+](=O)[O-])c2)cc1 [Tolcapone],5.24,-9.07,8.3,-6.19,-0.989
CCC(=O)O[C@]1(C(=O)CCl)[C@@H](C)C[C@H]2[C@@H]3CCC4=CC(=O)C=C[C@]4(C)[C@@]3(F)[C@@H](O)C[C@@]21C [Clobetasol Propionate],2.04,-8.98,19.3,0.438,4.92
CN(C)C(=N)NC(=N)N [Metformin (hydrochloride)],-3.21,1.77,-3.05,-5.21,-1.97
O=c1[nH]cc(F)c(=O)[nH]1 [5-Fluorouracil],4.49,-1.7,-1.12,0.939,0.269
CCN1CC(CCN2CCOCC2)C(c2ccccc2)(c2ccccc2)C1=O (stereo not given) [Doxapram (hydrochloride hydrate)],1.64,-4.79,16.8,-5.51,1.89
O=C1[C@@H]2[C@H]3CC[C@H](C3)[C@@H]2C(=O)N1C[C@@H]1CCCC[C@H]1CN1CCN(c2nsc3ccccc23)CC1 [Lurasidone],-9.91,6.61,-1.19,-11.8,-17
CCC(C)(C)C(=O)O[C@H]1C[C@@H](C)C=C2C=C[C@H](C)[C@H](CC[C@@H]3C[C@@H](O)CC(=O)O3)[C@H]21 [Simvastatin],6.26,-2.42,9.76,1.77,2.53
Cc1cc(C#N)cc(C)c1Oc1nc(Nc2ccc(C#N)cc2)nc(N)c1Br [Etravirine],-2.94,0.144,10.9,-5.6,7.48
